In PubChem BioAssay AID602314 (ICCB-Longwood Screening Facility, Harvard Medical School, 2012):
In all, about 84,000 compounds went through this assay and about 110 (0.13%) were called active. No stated cut-off is given here; in the data, active means inhibition above about 30% (passing the limit was not always enough); inactive means the rest. The entries come from a sample that favours actives as a whole.

Tested on: MgrA (MarR family transcriptional regulator), Staphylococcus aureus Newman
Assay: modulators of MgrA DNA binding – biochemical, S. aureus Newman, fluorescence polarization, primary screen (AID 602314);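 further: 0% = protein plus DNA without compound and 100% = DNA alone without protein; higher means less MgrA bound to DNA so lower polarization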
Details: hits give high values, concentration not given here

| Compound | inhibition |
| --- | --- |
| COc1cccc(N2C(=O)/C(=C/c3ccsc3)C(=O)NC2=S)c1 | 18.1% (inactive) |
| CN1CCc2c(c(S)[nH]c(=S)c2C#N)C1 | 77.6% (active) |
| O=C1CSC(c2ccccc2)c2c(-c3ccccc3)nn(-c3ccccc3)c2N1 (stereo not given) | -0.55% (inactive) |
| CCN(CC)P1(=S)OC(C)(C)CC1(C)O (stereo not given) | 0.3% (inactive) |
| CCn1cc(C=C(C#N)C#N)c2ccccc21 | -2.65% (inactive) |
| CCN1C(=O)/C(=C/C=C/c2ccco2)C(=O)NC1=S | 66.7% (active) |
| NC1=C(C(=O)OCc2ccccc2)C2(C(=O)Nc3ccc(Br)cc32)c2c(c3ccccc3oc2=O)O1 (stereo not given) | -0.3% (inactive) |
| O=C1CC(c2cccc(Br)c2)c2c(c3ccccc3oc2=O)O1 (stereo not given) | 13.6% (inactive) |
| O=C1NC(=O)C(C2(C3C(=O)NC(=O)NC3=O)C(=O)Nc3ccccc32)C(=O)N1 | 1.5% (inactive) |
| Cn1c([O-])c([N+](C)(C)C)c(=O)n(C)c1=O | 0.5% (inactive) |
